This is a sample that favours compounds with a hit; in the whole collection about 31% have one here.
CYP2C19 act – cytochrome P450 2C19 (human) activation. P33261. recombinant CYP2C19, luciferin-H EGE luminescence; hits give high values; 0 = fully inhibited enzyme, 1 = untreated enzyme. activation factor at 5 µM. 96,000 tested, under 10 active. AID 1025;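 active = activation factor of at least 2 at 5 µM in the primary screen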
Target sequence (P33261 whole entry, looked up): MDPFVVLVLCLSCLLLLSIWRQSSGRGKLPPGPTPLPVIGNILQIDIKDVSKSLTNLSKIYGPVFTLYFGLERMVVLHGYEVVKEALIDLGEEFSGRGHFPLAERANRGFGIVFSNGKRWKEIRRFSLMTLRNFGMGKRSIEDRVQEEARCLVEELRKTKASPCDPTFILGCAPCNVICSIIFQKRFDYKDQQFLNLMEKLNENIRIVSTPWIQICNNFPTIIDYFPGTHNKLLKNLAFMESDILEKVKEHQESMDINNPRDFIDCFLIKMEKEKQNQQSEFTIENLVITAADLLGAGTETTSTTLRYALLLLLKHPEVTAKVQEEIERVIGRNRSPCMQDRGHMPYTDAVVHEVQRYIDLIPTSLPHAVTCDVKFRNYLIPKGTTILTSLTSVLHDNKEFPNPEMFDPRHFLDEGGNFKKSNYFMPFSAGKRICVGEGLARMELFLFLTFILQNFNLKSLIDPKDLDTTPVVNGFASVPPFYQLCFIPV
CYP2C9 inh – inhibitors of human CYP2C9; CYP2C9 Supersomes, luciferin-H conversion, luminescence; inhibition, % at 5 µM; actives 20% (n = 96,000);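 active = blocking of liver enzyme CYP2C9 beyond about 50% at 5 µM, limit read from the data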
CYP2C9 activ – activators of human CYP2C9; P11712; recombinant CYP2C9, luciferin-H conversion, luminescence; hits give high values; factor 1 = untreated enzyme, 0 = blocked; activation factor at 5 µM; actives 1.4% (n = 96,000);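 active = activation factor of 2 or more for CYP2C9 at a 5 µM dose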
PLAP activator – activators of human placental alkaline phosphatase | P05187 | activation fold at 20 µM | actives 1.2% (n = 96,000) | purified PLAP enzyme, luminescent substrate read-out; hits give high values; in the data active = activation fold above about 2
CYP2C19 inh – inhibitors of human CYP2C19; P33261; inhibition, % at 5 µM; CYP2C19 Supersomes, luciferin-H EGE luminescence, 30 min; actives 21% (n = 96,000);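 active = CYP2C19 inhibition above a set limit at 5 µM in the primary screen, cut at about 50% in these data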
Hits are given with their value; i = inactive.

SMILES | CYP2C19 act | CYP2C9 inh | CYP2C9 activ | PLAP activator | CYP2C19 inh
O=C(NCc1ccco1)Nc1ccc2nsnc2c1 | i | i | i | i | i
C=CCn1c(SCC(N)=O)nnc1-c1ccccc1O | i | i | i | i | i
CCCS(=O)(=O)N1CCC(C(=O)N2CCOCC2)CC1 | i | i | i | i | i
O=C(N/N=C/c1cccnc1)C1CCCN(S(=O)(=O)c2ccccc2)C1 (stereo not given) | i | i | i | i | i
O=C(OCC(=O)N1CCCCC1)c1c[nH]c(=O)[nH]c1=O | i | 89 | i | i | i
COC(=O)c1ccc(-n2nnnc2SCc2ccccc2OC)cc1 | i | i | i | i | i
CCOc1ccc(C(C)=O)cc1CSc1nnc(-c2ccoc2C)n1N | i | 74 | i | i | 86
O=C(COc1ccc(Cl)cc1)Nc1nc(-c2ccc(S(=O)(=O)N3CCOCC3)cc2)cs1 | i | 91.7 | i | i | 57.9
CN(C/C(O)=C(\C#N)c1ccccc1)C1CCCCC1 | i | i | i | i | i
COc1cccc(C2CC(c3ccccc3OC)n3nc(N)nc3N2)c1 (stereo not given) | i | i | i | i | 62.9
COC(=O)CN1C(=S)N(Cc2ccccc2)C(=O)C1CC(=O)Nc1ccc(Br)cc1 (stereo not given) | i | i | i | i | i
O=C(COC(=O)C1(c2ccccc2F)CCCC1)N1CCOCC1 | i | i | i | i | i
CCCCOC(=O)n1ccc(C(=O)Nc2ccccc2OC)n1 | i | i | 2.1 | i | i
CCN1/C(=C/C(C)=O)Sc2ccc(OC)cc21 | i | i | i | i | i
CCCC(CCC)n1[nH]c(=O)c2c(C)cc(C)nc21 | i | i | i | i | i
CC(C)(C)NC(=O)CN(C(=O)CSc1nnc(COc2ccccc2)o1)c1cccc(F)c1 | i | i | i | i | i
Cc1occc1-c1nnc(SCC(=O)NCc2cccs2)n1CC1CCCO1 (stereo not given) | i | i | i | i | i
O=C1c2ccccc2OC2(C=Cc3ccccc3O2)N1Cc1ccccc1 (stereo not given) | i | 94.1 | i | i | 97.1
CCC(Sc1ccccn1)C(=O)Nc1nnc(C)s1 (stereo not given) | i | 63 | i | i | 56
COc1ccc(-c2ocnc2C(=O)Nc2ccccc2N2CCCCC2)cc1 | i | 57.3 | i | i | i
COc1ccc(NC(=O)C2CCCN2S(=O)(=O)c2ccc(C)cc2)cc1 (stereo not given) | i | 75 | i | i | 74
O=S(=O)(c1ccc(F)cc1)N1CCC(O)(c2ccc3c(c2)OCO3)CC1 | i | i | i | i | 71
COCCCNC(=O)COc1ccc(Cl)c(C)c1 | i | i | i | i | 84
O=C(c1ccc(N2CCCCS2(=O)=O)cc1)N1CCN(c2ccc(N3CCOCC3)nn2)CC1 | i | i | i | i | i
CC(C)CNS(=O)(=O)c1ccc(CCC(=O)O)cc1 | i | i | i | i | i
SMILES | CYP2C19 act | CYP2C9 inh | CYP2C9 activ | PLAP activator | CYP2C19 inh
Cc1cccc(NS(=O)(=O)c2cc(C(=O)OCC(=O)Nc3cc(C)on3)ccc2C)c1 | i | 83.6 | i | i | i
COc1ccc(CCNC(=O)CSc2ncn[nH]2)cc1 | i | i | i | i | 52
COC(=O)CCCCCc1ccc(C(C)=O)s1 | i | i | i | i | i
Cc1ccc(-c2noc(CN(C(=O)Cc3ccccc3)C(C)C)n2)cc1 | i | 78 | i | i | 74
Cc1ccc(-n2c(Cc3cccn3C)nnc2SCC(=O)NCc2ccc3c(c2)OCO3)cc1 | i | 83.9 | i | i | 56.7
COc1cc(/C=N/n2c(SC)nnc(C(C)(C)C)c2=O)ccc1O | i | i | i | i | i
Cc1ccc(NC(=O)NC2(C(=O)NCc3ccco3)CCCCC2)cc1 | i | 53.8 | i | i | 93.0
Cc1ccc(C)c(N2CCN(C(=O)Cn3cccc3)CC2)c1 | i | i | i | i | i
Cc1ccc(-c2noc(CN(C(=O)CCCCCN3C(=O)c4ccccc4C3=O)C(C)C)n2)cc1 | i | 91 | i | i | 96
Cn1nccc1C(=O)NC(=S)Nc1sc2c(c1C#N)CCCCC2 | i | i | i | i | i
FC(F)(F)c1cc(-c2ccc(Cl)cc2)nc2ncnn12 | i | i | i | i | i
CCCCN(C)CCNC(=O)Cn1c(=O)sc2ccccc21 | i | i | i | i | i
COc1ccc(S(=O)(=O)N2CCN(c3ccc(C)cc3C)CC2)cc1OC | i | 52 | i | i | i
CCOc1ccccc1C1CC(=O)Nc2cc3c(cc21)OCO3 (stereo not given) | i | 66 | i | i | 98
O=C(CSc1ccc(Cl)cc1)Nn1cnnc1 | i | 82 | i | i | 87
COc1cccc(OC)c1-c1nn2c(-c3ccccc3Cl)nnc2s1 | i | i | i | i | 82
O=S(=O)(/C=C/c1ccccc1)c1ccccc1 | i | i | 4.1 | i | 90.8
CCOc1ccc(NC(=O)C2CCCCN2S(=O)(=O)c2ccccc2)cc1 (stereo not given) | i | i | i | i | 75
COc1ccccc1N1CCN(c2nc(N)c(C#N)c(CC#N)c2C#N)CC1 | i | i | i | i | i
CCCCCc1cc(O)c2c(C)cc(=O)oc2c1 | i | 59 | i | i | 70
Cc1[nH]c(=O)[nH]c(=O)c1CSc1nnc(CCCCCNC(=O)OC(C)(C)C)o1 | i | i | i | i | i
Cc1ccc(OCCC(=O)Nc2c(C)n(C)n(-c3ccccc3)c2=O)cc1 | i | i | i | i | i
CC(Sc1nnc(N)s1)c1ccccc1Cl (stereo not given) | i | 51 | i | i | 96
CC1(C)CC(=O)c2c(nc3ccccc3c2N)C1 | i | i | i | i | i
COc1ccccc1S(=O)(=O)Cc1ccc(C(=O)N2CCN(c3ccccc3)CC2)o1 | i | i | i | i | i
SMILES | CYP2C19 act | CYP2C9 inh | CYP2C9 activ | PLAP activator | CYP2C19 inh
Cc1nn(C(=O)Cn2ccc([N+](=O)[O-])n2)c(C)c1Br | i | i | i | i | i
Cc1ccc(NCc2nnc(SCC(=O)N(Cc3ccccc3)C(C)(C)C)o2)c(C)c1 | i | i | i | i | i
Cc1ccc(-c2nc(NCCN3CCOCC3)c3ccccc3n2)cc1 | i | 72 | i | i | 59
COc1ccc(NC(=O)CN2c3cccc4cccc(c34)S2(=O)=O)cc1 | i | i | 2.8 | i | i
COc1cccc(C2CC(c3ccccc3Cl)n3nc(N)nc3N2)c1 (stereo not given) | i | i | i | i | 84.6
CCCCCCOC1(c2ccccc2)OC(=O)c2ccccc21 (stereo not given) | i | 62 | i | i | 56
CCOC(=O)Cc1ccc(NS(=O)(=O)c2ccc(SC)cc2)cc1 | i | 71.0 | i | i | i
Cc1onc(-c2ccccc2Cl)c1C(=O)Nc1cccc2cccnc12 | i | i | i | i | 76
CC(Cc1ccccc1)NC(=O)C1CCCNC1=O (stereo not given) | i | i | i | i | i
CCN1CCN(c2nc3c(C)cccn3c(=O)c2/C=C(\C#N)S(=O)(=O)c2ccccc2)CC1 | i | 90.2 | i | i | i
CC(NC(=O)Cc1ccc(-c2ccccc2)cc1)c1ccccc1 (stereo not given) | i | i | i | i | i
CCc1cn(S(=O)(=O)c2ccccc2OC)nc1N | i | i | i | i | 50
